This is an account of results in paper PMC12864922, “TDP-43 directly inhibits mRNA accumulation in neurites through modulation of mRNA stability”.

The full ranking holds about 9,900 sequences; the median of “r (bound/input frequency ratio)” is about 0.7, and the highest 2% start at about 6.5. The entries come from a sample that favours the highest values as a whole.

The chains are these.
B1: ENSMUSG00000032194.294|Kank2 (ssRNA)
RNA: GGGAGUUCUACAGUCCGACGAUCGCUUCGAUAUCCGCAUGCUAAUGGAUGAGAAACUGGGUUGGCUGGUGGGUAGAUGUCAUGAUGGAGUCUUUGCACGUGUAUGAAACAGAAAACCAAACUUCAGGACAGACAGCUGCUGGUGUCUCUGGAUGCUCACAGCCUAGGGCACAUUUGAAAGGUCGUGCUCUGAGCUGAGCCCUGAGUUCCAGCCUUGUAGCCAGCAAGGGAGUUUAUUUAAGGUUCUGGAAGCAUCAGCUAUGACCCAAAGCACACGCUCCUCAGAAAAGCCCCUGUUUCUGUCCUCUUGCGGUCGCACUAGUGUGGAAUUCUCGGGUGUCAAGG
B2: ENSMUSG00000042529.84|Kcnj12 (ssRNA)
RNA: GGGAGUUCUACAGUCCGACGAUCGCUUCGAUAUCCGCAUGCUACCCCACAAAACACAAGAAAACAUUAACAGGUGGUUCAAUUUUUAAAAUUCCUGGUGUGGGGACAGUUGGAAUUCUACUCAGCGCUGCCAGGCAAGCAGCUGGACGGAGAACCCUGAGGGUUCUCAGAGGUCUGUUUUCUCCCUCACGUGGGCCAGGGCCUUAAGCGAGUUGUCAUGCUUAAGGAUGAAUCAGGCUGCUUGUGACCAUGUUAACGAUUCUAAUAAAGUGUCUGGAUGUCUCUUGGGGGUGGGGCCCACUAGCUCUUGCGGUCGCACUAGUGUGGAAUUCUCGGGUGUCAAGG
B3: ENSMUSG00000061578.34|Ksr2|40:50;139:145;150:154 (ssRNA)
RNA: GGGAGUUCUACAGUCCGACGAUCGCUUCGAUAUCCGCAUGCUACCACUCAACUAGGACCAAACUGGGCCAGAGAGGGUCCCAACACACCACACAAGGAGCCACAGACUGAGCACACCACCUCGGACUGUGGAGACCAAGACACAUGCCCAGUGGGCAGACUCAGACUCACACGCUGGACCACACACACCGCAACACACUACACAUGGACAGGGCCAACUGCUAUCCUUCUGCCUGGACGAGCCAGCUGUGGAGUGUCCCAGCUGUGCUAUCCUGGAACACAGAACCAGGAUGGAACCAGAAACCUCUUGCGGUCGCACUAGUGUGGAAUUCUCGGGUGUCAAGG
B4: ENSMUSG00000061578.47|Ksr2|61:67;72:76 (ssRNA)
RNA: GGGAGUUCUACAGUCCGACGAUCGCUUCGAUAUCCGCAUGCUACGGACUGUGGAGACCAAGACACAUGCCCAGUGGGCAGACUCAGACUCACACGCUGGACCACACACACCGCAACACACUACACAUGGACAGGGCCAACUGCUAUCCUUCUGCCUGGACGAGCCAGCUGUGGAGUGUCCCAGCUGUGCUAUCCUGGAACACAGAACCAGGAUGGAACCAGAAACAAUACACCUGCUCCGUUGUCAAGGCUUCUAGGCCAAGGUCAGGGUAGGGAGGUGGGGUGGGUUAAACUUGCAAACAUCCUCUUGCGGUCGCACUAGUGUGGAAUUCUCGGGUGUCAAGG
B5: ENSMUSG00000035202.92|Lars2 (ssRNA)
RNA: GGGAGUUCUACAGUCCGACGAUCGCUUCGAUAUCCGCAUGCUAUUUUACCCUACUGAUGAUGUGUUGUUGCCAUGGUAAUCCUGCUCAGUACGAGAGGAACCGCAGCUAGCUUGUGUCUCCAGUGUCUUUUACCAUCACAGGCCCUGGCUCUGUGCUACCUCCCUAGAAUACCUGUGGUUCAUCACCUUCAGCUCACACUCCAUUCAGACAAUGCUCACUUAGGCCUACAAGCAAGGGAGAGGCUUAAGCACAAGGUCUUUAAGCUUGAUACUGUGCCUGGUCUCAAUGCCUAGAAAUUCCAACUCUUGCGGUCGCACUAGUGUGGAAUUCUCGGGUGUCAAGG
B6: ENSMUSG00000004113.188|Cacna1b (ssRNA)
RNA: GGGAGUUCUACAGUCCGACGAUCGCUUCGAUAUCCGCAUGCUAGCAAUGUUCCUGUAUGUUUCUACCCUGCCUGGGAUGUCCCCAAUGACCCUGGCUCCUCUGCUCAACCAAGUGCCUGAUCUCUGGCUCUGAGCAUCGUGGAUGAGGUACGGCCUCAGGAAGCAUCGGGUGGAUUGGGUGGGAGCUGCUCAGAGCAGCACGGGGGCUUGUGUCUUAGGGACAUUGACAGUGUCCAUCAGCAUGUCAGAGAAGCAGCUGUAGUGCCCGUGUUUCUCCCUGAGUCAUGGGUUCUGAAGAAGCCACUCUUGCGGUCGCACUAGUGUGGAAUUCUCGGGUGUCAAGG
B7: ENSMUSG00000058297.297|Spock2 (ssRNA)
RNA: GGGAGUUCUACAGUCCGACGAUCGCUUCGAUAUCCGCAUGCUAUGAGAGAGAGAAUACCCGAGGGCCACCCUGAUGCCCAGGAAGAGUGAGGGCAGCCCCCUGUGUGGUGGAAGAGGCUGGGCAGCUAGCUACUGGGGACCUUGUGCUGAGGCUUCCAGGACAAAGCCCCAGUCUGGCUCUCCCCCAGCCUCUCAGGGGCACUGGCUGGUCACAUCCACUGAGUAUUGAUCGGUUGGACUUUAGGGAAGAGCCUCCUCCUUCCCAUUCCUUUCUGCCACCCUGGAAUGGCCACCUUAAUCGUCCUCUUGCGGUCGCACUAGUGUGGAAUUCUCGGGUGUCAAGG
B8: ENSMUSG00000061578.129|Ksr2 (ssRNA)
RNA: GGGAGUUCUACAGUCCGACGAUCGCUUCGAUAUCCGCAUGCUAGGUGUGACCUUUACCAGUUCACCAUCAUUCAUGGCUUCCCCCAAAGUCCCGAGUCCUGAGAACCGGGGCUGUGGCAAGAGAGUUCUGGUGUGUUCUCUCUGUGGGGCUAGCAAUGCCGGGGUUAAGUUCUCCCUCGGUGAUGGAGACGGUCCUGGGUAUGCAUGAUGGGUUACAUGGGUGUGUGUGUGUGUGUAACUGUUUACAAUGGUCUCCCUGCCUCUCACGGGCUGUGUUCCAGGAGAAUGCACAUAGAGAGGUUCCUCUUGCGGUCGCACUAGUGUGGAAUUCUCGGGUGUCAAGG
B9: ENSMUSG00000058297.285|Spock2 (ssRNA)
RNA: GGGAGUUCUACAGUCCGACGAUCGCUUCGAUAUCCGCAUGCUAUGUGUGUGUGUGAGAGAGAGAGAGAGAGAGAGAGAGAGAGAGAGAGAGAAAGAGAGAGAGAAUGAGAGAGAAUGAGAGAGAGAAUACCCGAGGGCCACCCUGAUGCCCAGGAAGAGUGAGGGCAGCCCCCUGUGUGGUGGAAGAGGCUGGGCAGCUAGCUACUGGGGACCUUGUGCUGAGGCUUCCAGGACAAAGCCCCAGUCUGGCUCUCCCCCAGCCUCUCAGGGGCACUGGCUGGUCACAUCCACUGAGUAUUGAUCCUCUUGCGGUCGCACUAGUGUGGAAUUCUCGGGUGUCAAGG
B10: ENSMUSG00000061578.131|Ksr2 (ssRNA)
RNA: GGGAGUUCUACAGUCCGACGAUCGCUUCGAUAUCCGCAUGCUAACCAGUUCACCAUCAUUCAUGGCUUCCCCCAAAGUCCCGAGUCCUGAGAACCGGGGCUGUGGCAAGAGAGUUCUGGUGUGUUCUCUCUGUGGGGCUAGCAAUGCCGGGGUUAAGUUCUCCCUCGGUGAUGGAGACGGUCCUGGGUAUGCAUGAUGGGUUACAUGGGUGUGUGUGUGUGUGUAACUGUUUACAAUGGUCUCCCUGCCUCUCACGGGCUGUGUUCCAGGAGAAUGCACAUAGAGAGGUUCUGUGGUCUCUGCCUCUUGCGGUCGCACUAGUGUGGAAUUCUCGGGUGUCAAGG
B11: ENSMUSG00000058297.291|Spock2 (ssRNA)
RNA: GGGAGUUCUACAGUCCGACGAUCGCUUCGAUAUCCGCAUGCUAAGAGAGAGAGAGAAAGAGAGAGAGAAUGAGAGAGAAUGAGAGAGAGAAUACCCGAGGGCCACCCUGAUGCCCAGGAAGAGUGAGGGCAGCCCCCUGUGUGGUGGAAGAGGCUGGGCAGCUAGCUACUGGGGACCUUGUGCUGAGGCUUCCAGGACAAAGCCCCAGUCUGGCUCUCCCCCAGCCUCUCAGGGGCACUGGCUGGUCACAUCCACUGAGUAUUGAUCGGUUGGACUUUAGGGAAGAGCCUCCUCCUUCCCAUUCUCUUGCGGUCGCACUAGUGUGGAAUUCUCGGGUGUCAAGG
B12: ENSMUSG00000058297.286|Spock2 (ssRNA)
RNA: GGGAGUUCUACAGUCCGACGAUCGCUUCGAUAUCCGCAUGCUAUGUGUGAGAGAGAGAGAGAGAGAGAGAGAGAGAGAGAGAGAGAAAGAGAGAGAGAAUGAGAGAGAAUGAGAGAGAGAAUACCCGAGGGCCACCCUGAUGCCCAGGAAGAGUGAGGGCAGCCCCCUGUGUGGUGGAAGAGGCUGGGCAGCUAGCUACUGGGGACCUUGUGCUGAGGCUUCCAGGACAAAGCCCCAGUCUGGCUCUCCCCCAGCCUCUCAGGGGCACUGGCUGGUCACAUCCACUGAGUAUUGAUCGGUUGGCUCUUGCGGUCGCACUAGUGUGGAAUUCUCGGGUGUCAAGG
B13: ENSMUSG00000061578.130|Ksr2 (ssRNA)
RNA: GGGAGUUCUACAGUCCGACGAUCGCUUCGAUAUCCGCAUGCUAACCUUUACCAGUUCACCAUCAUUCAUGGCUUCCCCCAAAGUCCCGAGUCCUGAGAACCGGGGCUGUGGCAAGAGAGUUCUGGUGUGUUCUCUCUGUGGGGCUAGCAAUGCCGGGGUUAAGUUCUCCCUCGGUGAUGGAGACGGUCCUGGGUAUGCAUGAUGGGUUACAUGGGUGUGUGUGUGUGUGUAACUGUUUACAAUGGUCUCCCUGCCUCUCACGGGCUGUGUUCCAGGAGAAUGCACAUAGAGAGGUUCUGUGGUCUCUUGCGGUCGCACUAGUGUGGAAUUCUCGGGUGUCAAGG
B14: ENSMUSG00000058297.298|Spock2 (ssRNA)
RNA: GGGAGUUCUACAGUCCGACGAUCGCUUCGAUAUCCGCAUGCUAAGAGAAUACCCGAGGGCCACCCUGAUGCCCAGGAAGAGUGAGGGCAGCCCCCUGUGUGGUGGAAGAGGCUGGGCAGCUAGCUACUGGGGACCUUGUGCUGAGGCUUCCAGGACAAAGCCCCAGUCUGGCUCUCCCCCAGCCUCUCAGGGGCACUGGCUGGUCACAUCCACUGAGUAUUGAUCGGUUGGACUUUAGGGAAGAGCCUCCUCCUUCCCAUUCCUUUCUGCCACCCUGGAAUGGCCACCUUAAUCGUCAUCUCCCUCUUGCGGUCGCACUAGUGUGGAAUUCUCGGGUGUCAAGG
B15: ENSMUSG00000058297.288|Spock2 (ssRNA)
RNA: GGGAGUUCUACAGUCCGACGAUCGCUUCGAUAUCCGCAUGCUAAGAGAGAGAGAGAGAGAGAGAGAGAGAGAGAAAGAGAGAGAGAAUGAGAGAGAAUGAGAGAGAGAAUACCCGAGGGCCACCCUGAUGCCCAGGAAGAGUGAGGGCAGCCCCCUGUGUGGUGGAAGAGGCUGGGCAGCUAGCUACUGGGGACCUUGUGCUGAGGCUUCCAGGACAAAGCCCCAGUCUGGCUCUCCCCCAGCCUCUCAGGGGCACUGGCUGGUCACAUCCACUGAGUAUUGAUCGGUUGGACUUUAGGGAAGCUCUUGCGGUCGCACUAGUGUGGAAUUCUCGGGUGUCAAGG

TDP-43, sequence (Q13148 whole entry): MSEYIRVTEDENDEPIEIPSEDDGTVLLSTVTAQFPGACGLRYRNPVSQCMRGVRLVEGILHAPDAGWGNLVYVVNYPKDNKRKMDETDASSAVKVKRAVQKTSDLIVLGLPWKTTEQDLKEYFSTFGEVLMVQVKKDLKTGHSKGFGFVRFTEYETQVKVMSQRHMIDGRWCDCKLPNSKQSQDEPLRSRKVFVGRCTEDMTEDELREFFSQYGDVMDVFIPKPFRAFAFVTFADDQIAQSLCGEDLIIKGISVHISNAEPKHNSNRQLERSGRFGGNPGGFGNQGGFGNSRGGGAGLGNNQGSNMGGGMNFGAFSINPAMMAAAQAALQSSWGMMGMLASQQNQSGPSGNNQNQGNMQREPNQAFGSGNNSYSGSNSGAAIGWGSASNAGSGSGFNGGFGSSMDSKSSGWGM

The target in this assay is TDP-43 (Homo sapiens, UniProt Q13148 1-414). The assay is described as follows: RNA Bind-n-Seq with designed 260-mer pool; 25 mM Tris-HCl, 150 mM KCl, 3 mM MgCl2, BSA (printed 500 mg/mL), 20 units/mL SUPERase IN; pH not stated; 500 nM RNA pool, 1 h, 4 C; TDP-43 5, 50, 500 nM; high values mean tight binding. As to conditions: protein: recombinant; tags: SBP (GST cleaved off with PreScission; pGEX-GST-SBP). The method in brief:
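Binding (R) is the ratio of each oligo's mapped-read-normalized abundance in the bound fraction to its abundance in the input. To obtain it, SBP-tagged recombinant TDP-43 (5, 50 or 500 nM) on streptavidin beads was incubated with 500 nM of an in vitro-transcribed 260-nt 3′ UTR oligo pool for 1 h at 4 °C in 25 mM Tris-HCl, 150 mM KCl, 3 mM MgCl2, BSA and SUPERase IN. The RNA retained after washing was released with biotin, then reverse transcribed, amplified by PCR and sequenced.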
Turning to B1, the binding signal was 0.914 R (bound/input frequency ratio).
With B2, the binding signal was 1.71 R (bound/input frequency ratio).
For the molecule B3, the binding signal was 1.07 R (bound/input frequency ratio).
As to B4, the binding signal is 0.292 R (bound/input frequency ratio).
For the molecule B5, the binding signal is 0.689 R (bound/input frequency ratio).
With B6 the figure was 0.976 R (bound/input frequency ratio); with B7, 4.65 R (bound/input frequency ratio).
For B8, the binding signal is 4.45 R (bound/input frequency ratio).
For B9, the binding signal is 7.21 R (bound/input frequency ratio).
With B10 the figure was 3.31 R (bound/input frequency ratio).
On to B11, for which the binding signal is 8.35 R (bound/input frequency ratio).
In the case of B12, the binding signal is 6.3 R (bound/input frequency ratio).
With B13 the figure was 6.59 R (bound/input frequency ratio); with B14, 3.7 R (bound/input frequency ratio); with B15, 7.62 R (bound/input frequency ratio).
